Compound activity deposited in PubChem BioAssay by NMMLSC.
Compounds with a hit are over-represented: about 0.4% of the library has one in this group of screens.
Rac1 mut GTP: modulators of GTP binding to human Rac1 activated mutant; GST-Rac1 activated beads, fluorescent GTP binding, flow cytometry; actives lie on both sides; 100% means binding = to untreated wells; percent activity (GTP binding), % at 10 µM; 0.11% of 190,000 active; AID 764;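 active means GTP binding at least 20 percentage points away from the 100% baseline, in either direction, so actives lie on both sides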
Rab7 wt GTP bind: modulators of GTP binding to dog Rab7 wildtype GTPase; GST-Rab7 beads, fluorescent GTP binding, flow cytometry; actives lie on both sides; untreated = 100%, excess cold GTP = 0%; GTP binding activity (percent of control), % at 10 µM; 0.055% of 190,000 active;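 active means fluorescent GTP binding to Rab7 beads changed by at least 20 points from the 100% baseline, either direction, mostly lower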;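 further: median green fluorescence of bound Bodipy-FL-GTP per Rab7 bead population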
Cdc42 wt: modulators (inhibitors or activators) of GTP binding to human Cdc42 wildtype | P60953 | GST-Cdc42 beads, Bodipy-GTP binding, flow cytometry; actives lie on both sides | percent activity (GTP binding), % at 10 µM | 0.2% of 190,000 active | AID 761;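 active means percent activity GTP binding at least 20 points away from the 100% baseline, either down as inhibitor or up as activator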;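 further: median bead fluorescence of bound Bodipy-FL-GTP at 100 nM; 0% = excess unlabeled GTP control and 100% = no compound control; below 100% means less GTP binding so inhibitor and above means activator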
Target sequence (P60953 whole entry, looked up): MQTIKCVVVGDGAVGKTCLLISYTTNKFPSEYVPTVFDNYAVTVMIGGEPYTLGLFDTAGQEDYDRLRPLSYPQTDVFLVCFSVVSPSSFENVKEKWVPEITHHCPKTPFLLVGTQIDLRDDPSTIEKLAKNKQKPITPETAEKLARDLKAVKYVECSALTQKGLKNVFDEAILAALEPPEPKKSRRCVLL
HRas wt GTP bind: modulators of GTP binding to human HRas wildtype; 0.14% of 190,000 active; AID 759; GTP binding activity, % at 10 µM; GST-Ras wt beads, Bodipy-FL-GTP binding, flow cytometry; actives lie on both sides;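 active means GTP binding activity at least 20% away from the 100% baseline, either lowered as inhibitor or raised as activator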;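 further: 0% = unlabeled GTP competition control and 100% = no-compound control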
Target sequence (P01112 whole entry, looked up): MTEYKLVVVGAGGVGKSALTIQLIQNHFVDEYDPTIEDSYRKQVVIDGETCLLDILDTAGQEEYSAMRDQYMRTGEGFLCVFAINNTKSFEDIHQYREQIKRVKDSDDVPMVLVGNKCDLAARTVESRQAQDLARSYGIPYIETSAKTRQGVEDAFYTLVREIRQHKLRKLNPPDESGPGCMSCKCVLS
Rab2 wt GTP: changes GTP binding to wildtype dog Rab2A, up or down | GST-Rab2 wt beads, Bodipy-GTP binding, flow cytometry | GTP binding activity, % at 10 µM | 0.19% of 190,000 active | AID 760;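 active means GTP binding activity at least 20 points away from 100%, either lowered or raised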;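 further: 0% = beads with excess unlabeled GTP and 100% = no-compound control corrected for plate trend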
Rac1 wt GTP bind: alters GTP binding to wildtype human Rac1. P63000. GST-Rac1 beads, fluorescent GTP binding, flow cytometry; actives lie on both sides; 0 = cold GTP competed, 100 = untreated. GTP binding activity (% of control), % at 10 µM. 0.27% of 190,000 active. AID 757;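 active means GTP binding activity at least 20 points away from the 100% control level, either lower or higher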
* hit, by the source's call; [ ] = another dose, or the depositor's remark.

SMILES | Rac1 mut GTP | Rab7 wt GTP bind | Cdc42 wt | HRas wt GTP bind | Rab2 wt GTP | Rac1 wt GTP bind
CC(C)CN=Cc1c(O)c([N+](=O)[O-])cc2oc3c(c12)CCCC3 | 94.0 | 95.0 | 97.0 | 97.0 | 94.0 | 97.0
CC(=O)c1ccccc1NC(=O)Cn1c(=O)cnc2ccccc21 | 98.0 | 101.0 | 102.0 | 101.0 | 99.0 | 102.0
Cc1cc(C)n2nc(SCCOc3ccccc3F)nc2n1 | 84.0 | 92.0 | 66.0* | 71.0* | 71.0* | 74.0*
CCOc1cccc(-c2nn3c(-c4ccco4)nnc3s2)c1 | 90.0 | 91.0 | 80.0 | 80.0 | 78.0* | 88.0
COc1cc(/C=C(/C#N)c2nc3ccccc3[nH]2)ccc1OCc1ccc(C(=O)O)o1 | 87.0 | 94.0 | 78.0* | 78.0* | 77.0* | 85.0
Cc1ccc(N=Nc2c(N)[nH]n3c(=O)cc(-c4ccccc4)nc23)cc1 | 77.0* | 83.0 | 79.0* | 85.0 | 78.0* | 79.0*
COCCn1c(SCC(=O)Nc2cccc(C)n2)nnc1-c1ccco1 | 96.0 | 96.0 | 95.0 | 94.0 | 96.0 | 97.0
O=c1c2ccccc2nc2c3ccccc3c(NCc3ccco3)nn12 | 81.0 | 88.0 | 67.0* | 68.0* | 66.0* | 77.0*
CCOC(=O)/C=C1\SCC(=O)N1CCOc1cccc(Br)c1 | 84.0 | 73.0* | 83.0 | 62.0* | 79.0* | 86.0
Cc1ccnc(NC(c2ccccc2O)c2oc(CO)cc(=O)c2O)c1 (stereo unspecified) | 94.0 | 102.0 | 94.0 | 97.0 | 96.0 | 94.0
CCOC(=O)Cn1c(=O)c2c(nc(N3CCCCC3)n2C)n(C)c1=O | 111.0 | 107.0 | 123.0*[activator] | 109.0 | 109.0 | 142.0*[activator]
Cc1ccc(Cn2c(=N)c(C(=O)NCc3ccco3)cc3c(=O)n4ccccc4nc32)cc1 | 96.0 | 100.0 | 98.0 | 98.0 | 100.0 | 101.0
COc1cc(OC)cc(C(=O)NNC(=O)NC2CCCCC2)c1 | 99.0 | 97.0 | 102.0 | 103.0 | 98.0 | 102.0
O=C(Nc1ccc(S(=O)(=O)N2CCCc3ccccc32)cc1)C1CCCO1 (stereo unspecified) | 102.0 | 103.0 | 117.0 | 110.0 | 111.0 | 120.0*[activator]
O=C(NCc1cccs1)c1cnc2ccccn2c1=O | 96.0 | 100.0 | 101.0 | 99.0 | 98.0 | 103.0
COCCNc1nnnc2c1sc1nc(N3CCOCC3)c3c(c12)CCCC3 | 88.0 | 95.0 | 81.0 | 82.0 | 83.0 | 73.0*
O=C(COC(=O)/C=C/c1ccc(Cl)cc1)Nc1ccc2c(c1)OCCO2 | 78.0* | 87.0 | 83.0 | 81.0 | 76.0* | 79.0*
COc1ccc2c(CC(=O)Nc3nccs3)coc2c1 | 97.0 | 107.0 | 100.0 | 98.0 | 100.0 | 101.0
Cc1nn(-c2cccc(Cl)c2)c2nc(-c3ccncc3)cc(C(=O)N3CCOCC3)c12 | 94.0 | 104.0 | 92.0 | 95.0 | 97.0 | 93.0
CCOc1ccc(C2=Nn3c(nnc3-c3ccco3)SC2)cc1 | 84.0 | 89.0 | 77.0* | 77.0* | 76.0* | 82.0
O=C(CSc1nnc(-c2cccs2)o1)c1cccs1 | 95.0 | 97.0 | 97.0 | 98.0 | 96.0 | 96.0
COc1ccc(-c2cc(-c3ccc(O)cc3)nc(N)c2C#N)cc1OC | 85.0 | 83.0 | 81.0 | 81.0 | 79.0* | 69.0*
Cc1ccc(S(=O)(=O)N(C)C)cc1NC(=O)COC(=O)c1ccc(Cl)cc1 | 109.0 | 109.0 | 113.0 | 105.0 | 108.0 | 144.0*[activator]
CCOc1ccc(-n2c(=O)[nH]cc(C(=O)Nc3ccc(OC)c(OC)c3)c2=O)cc1 | 94.0 | 93.0 | 96.0 | 92.0 | 93.0 | 93.0
CC(/C=N/NC(=O)c1sc(N)nc1C)=C\c1ccccc1 | 95.0 | 106.0 | 96.0 | 100.0 | 100.0 | 97.0
Cc1ccc(NC(=O)C(C)NS(=O)(=O)c2ccc(F)cc2)cc1C (stereo unspecified) | 101.0 | 111.0 | 104.0 | 103.0 | 105.0 | 113.0
O=C(O)c1cc([N+](=O)[O-])ccc1NCc1ccccc1 | 146.0*[activator] | 137.0*[activator] | 172.0*[activator] | 150.0*[activator] | 153.0*[activator] | 204.0*[activator]
Cn1nnc(NC(=S)NC(=O)c2ccc(-c3ccc(Br)cc3)o2)n1 | 87.0 | 96.0 | 81.0 | 87.0 | 86.0 | 76.0*
